These results are taken from PubChem BioAssay (Tox21).

“And” between values parts separate entries of the source, which are not always exact repeats. Identical values can stand only once. Records with an inconclusive call do not appear. Entries that show only a call come without a potency. The source made the active and inactive calls. Calls come from the whole dose curve.
Potency is the fitted concentration of half-maximal effect.

This assay in a line: qHTS assay to identify small molecule agonists of the hypoxia (HIF-1) signaling pathway - cell viability counter screen (AID 1224844). Note: nearly all actives have a fitted effect of over 50% in size. The conditions noted are these: HRE-bla ME-180 viability, CellTiter-Glo luminescence, 17 h; series mostly up to 76.8 µM. The source says:
National Center for Advancing Translational Sciences [NCATS]
NIH Chemical Genomics Center [NCGC]
U.S. Environmental Protection Agency [EPA]
National Institutes of Environmental Health Sciences [NIEHS]
National Toxicology Program [NTP]
U.S. Food and Drug Administration [FDA]
Hypoxia-inducible factor-1 (HIF-1) is the major hypoxia-regulated transcription factor that controls cellular responses to low oxygen concentration. HIF-1 is composed of two subunits: hypoxia responsive HIF-1-alpha and constitutively expressed HIF-1-beta, which is also known as aryl hydrocarbon receptor nuclear translocator. During hypoxic conditions, HIF-1-alpha heterodimerizes with HIF-1-beta and translocates into the nucleus where the HIF-1 complex binds to the hypoxia-response element (HRE) and activates expression of target genes such as VEGF (vascular endothelial growth factor). The HIF-1 pathway is essential to normal growth and development, and is involved in the pathophysiology of cancer, inflammation, and ischemia.
Using a beta-lactamase reporter-gene under control of the hypoxia response element, a cell-based assay [CellSensor(TM) HRE-bla ME-180 from Life Technologies, Carlsbad, CA] was used to measure hypoxia-induced signaling. Tox21 10K library compounds were measured for their ability to induce the reporter gene activity. The cytotoxicity of the Tox21 compound library against HRE-bla ME-180 cell line was tested in parallel by measuring cell viability using CellTiter-Glo assay (Promega, Madison, WI) in the same assay wells.
Tox21 Assay Protocol Summary:
HRE-bla ME-180 cells were dispensed at 2,000 cells per well in 6 uL of assay medium containing 0.5% dialyzed FBS into black wall/clear-bottom 1536-well plates using a Multidrop Combi (Thermo Scientific, Waltham, MA) dispenser. After the assay plates were incubated at 37C and 5% CO2 for 5 hrs, 23 nL of compounds dissolved in DMSO, positive controls or DMSO only was transferred to each well of the assay plate using a Pintool station (Kalypsys, San Diego, CA). The assay plates were incubated at 37C and 5% CO2 for 17 hrs. One uL of LiveBLAzerTM B/G FRET substrate (CCF4-AM) (Life Technologies) was added to each well using a Flying Reagent Dispenser (FRD, Aurora Discovery, San Diego, CA). After 2 hr incubation at room temperature, fluorescence intensity (405 nm excitation, 460 nm and 530 nm emissions) was measured using an Envision plate reader (PerkinElmer, Shelton, CT). For cytotoxicity, 4 ul/well of CellTiter-Glo reagent was added into the assay plates using an FRD. After 30 min incubation at room temperature, the luminescence intensity was measured using a ViewLux plate reader (PerkinElmer).
`CCN(C(C)=O)c1cccc(-c2ccnc3c(C#N)cnn23)c1`: the Potency entry is “inactive”.

Consider `CCCC1CCCCN1` (stereo not given), for which the Potency entry was “inactive”.

`CC(C)[C@@H](C(=O)O[C@@H](C#N)c1cccc(Oc2ccccc2)c1)c1ccc(Cl)cc1`: the Potency result was “inactive”.

Consider `C=C(Cl)Cl`, for which the Potency entry was “inactive”.

With `O=C(CCl)CCl`, the Potency was 21.9 µM (active).

Regarding `CC(Cl)C(=O)O` (stereo not given), the Potency entry was “inactive”.

On to `O=C=NC1CCCCC1`, for which the Potency result was “inactive”.

`CCCCCCCCCCCCN(C)C`: the Potency entry was “inactive”.

For the molecule `CN(C)N`, the Potency entry was “inactive”.

Turning to `N#CC1(N=NC2(C#N)CCCCC2)CCCCC1`, the Potency entry is “inactive”.

As for `CCCCOC(=O)CCC(=O)OCCCC`, the Potency entry was “inactive”.

Regarding `C[C@H](N)[C@H](O)c1ccc(O)c(O)c1`, the Potency result is “inactive”.

As for `CC(C)(C#N)C(C)(C)C#N`, the Potency result was “inactive”.

In the case of `C=CCOCC1CO1` (stereo not given), the Potency result is “inactive”.

As to `CC(Cc1ccccc1)NCc1ccccc1Cl` (stereo not given), the Potency entry was “inactive”.

On to `CC(C)CCON=O`, for which the Potency entry was “inactive”.

As to `CCOC(C(=O)OCCN(C)C)(c1ccccc1)c1ccccc1`, the Potency entry is “inactive”.

Turning to `N#CC(C#N)=Cc1ccc(O)c(O)c1`, the Potency result is “inactive”.

For `CCC(C)(C)c1ccc(O)c(C(C)(C)CC)c1`, the Potency was 19.3 µM (active) and 24.5 µM (active).

As to `C=CCc1ccccc1O`, the Potency result was “inactive”.

For the molecule `Cc1cnc(C2=NC(C)(C(C)C)C(=O)N2)c(C(=O)O)c1` (stereo not given), the Potency entry is “inactive”.

In the case of `CCCSP(=S)(OCC)Oc1ccc(SC)cc1` (stereo not given), the Potency entry is “inactive”.

As for `O=C(O)COc1cc(Cl)c(Cl)cc1Cl`, the Potency entry was “inactive”.

For the molecule `CC(=O)NNc1ccccc1`, the Potency result is “inactive”.

In the case of `O=[N+]([O-])O[C@H]1CO[C@H]2[C@@H]1OC[C@H]2O[N+](=O)[O-]`, the Potency entry was “inactive”.

For `OCCSSCCO`, the Potency entry was “inactive”.

Regarding `CCCC(C)(COC(N)=O)COC(=O)NC(C)C` (stereo not given), the Potency entry is “inactive”.

As to `OCC1CO1` (stereo not given), the Potency result is “inactive”.

On to `CN1CC[C@]23c4c5ccc(O)c4O[C@H]2[C@@H](O)C=C[C@H]3[C@H]1C5`, for which the Potency result is “inactive”.

For the molecule `CCCC[P+](CC)(CCCC)CCCC` (tested in a mixture with another compound), the Potency entry is “inactive”.

For the molecule `O=C(N[C@H]1CN2CCC1CC2)c1ccc2c(c1)OCCO2`, the Potency entry was “inactive”.

As for `COCc1cnc(C2=NC(C)(C(C)C)C(=O)N2)c(C(=O)O)c1` (stereo not given), the Potency entry is “inactive”.

As for `Nc1ccc2c(c1)Cc1ccccc1-2`, the Potency entry is “inactive”.

Consider `C[CH2][Hg][S]c1ccccc1C(=O)O`, for which the Potency was 616 nM (active) and 1.9 µM (active).

With `CC(C)C1(C)N=C(c2ncccc2C(=O)O)NC1=O` (stereo not given), the Potency entry was “inactive”.

Consider `C[N+]1(CCF)[C@@H]2CC[C@H]1CC(OC(=O)C(O)(c1ccccc1)c1ccccc1)C2` (stereo not given in full), for which the Potency entry was “inactive”.

`O=C(O)c1ccc(=O)[nH]c1`: the Potency entry is “inactive”.

Take `CCCN(CCC)c1c([N+](=O)[O-])cc(C(C)C)cc1[N+](=O)[O-]`: the Potency entry is “inactive”.

Consider `CCC1(CC)C(=O)NC(=O)NC1=O`, for which the Potency result was “inactive”.

As for `CC(Oc1cccc(Cl)c1)C(=O)O` (stereo not given), the Potency entry was “inactive”.
